Reference: PubChem BioAssay (NCI)
The panel holds about 83,000 compounds, 20% with a hit somewhere; the sample as a whole holds those more often.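 Step 1: grow cells in 96-well plates. Step 2: add test compound at a single concentration. Step 3: incubate 48 h. Step 4: record percent growth.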 Calls of active or inactive are those of the source. The calls were made as follows: active = growth percent below 10; inactive = the rest.

What was measured:
Assay in all cases: NCI-60 one-dose screen, 48 h (100 = growth as untreated, 0 = no growth, -100 = all killed)
Conditions in all cases: 10 µM unless noted
HCT-15 colon = tested on: HCT-15 colon
HT29 colon = tested on: HT29 colon
SNB-75 CNS = tested on: SNB-75 CNS
SNB-19 CNS = tested on: SNB-19 CNS
U251 CNS = tested on: U251 CNS
PC-3 prostate = tested on: PC-3 prostate
SK-MEL-5 melanoma = tested on: SK-MEL-5 melanoma
UACC-62 melanoma = tested on: UACC-62 melanoma
LOX IMVI melanoma = tested on: LOX IMVI melanoma
SK-MEL-28 melanoma = tested on: SK-MEL-28 melanoma

Measured: growth

Cn1cc(-c2noc(-c3cn(C)c4ncc(F)cc34)n2)c2cc(Br)ccc21
inactive: HCT-15 colon 76% | HT29 colon 47.3% | SNB-75 CNS 61.2% | SNB-19 CNS 75.9% | U251 CNS 29.4% | PC-3 prostate 75.3% | SK-MEL-5 melanoma 83.9% | UACC-62 melanoma 76.1% | LOX IMVI melanoma 70.7% | SK-MEL-28 melanoma 83.7%

COc1cc2c(cc1OC(C)=O)C(=O)CCCC2
inactive: HCT-15 colon 83% | HT29 colon 96.5% | SNB-75 CNS 54.2% | SNB-19 CNS 109% | U251 CNS 94.4% | PC-3 prostate 87.5% | SK-MEL-5 melanoma 90.1% | UACC-62 melanoma 105% | LOX IMVI melanoma 95.6% | SK-MEL-28 melanoma 95.2%

O=C(Nc1ccc(Oc2ccc(F)cc2)c(Cl)c1)c1cnccn1
inactive: HCT-15 colon 47.7% | HT29 colon 23.7% | SNB-75 CNS 47.7% | SNB-19 CNS 63.7% | U251 CNS 38.2% | PC-3 prostate 76% | SK-MEL-5 melanoma 49.5% | UACC-62 melanoma 50.3% | LOX IMVI melanoma 51.5% | SK-MEL-28 melanoma 76.9%

C[C@H]1[C@H](C)CC[C@]2(COC(=O)CCC(=O)O)CC[C@]3(C)C(=CC[C@@H]4[C@@]5(C)CCCNC(C)(C)[C@@H]5CC[C@]43C)[C@H]12
inactive: HCT-15 colon 65.9% [100 µM] | HT29 colon 52.2% [100 µM] | SNB-19 CNS 53.1% [100 µM] | U251 CNS 60.7% [100 µM] | PC-3 prostate 32.7% [100 µM] | SK-MEL-5 melanoma 46.2% [100 µM] | UACC-62 melanoma 56.3% [100 µM] | LOX IMVI melanoma 70.5% [100 µM] | SK-MEL-28 melanoma 82.2% [100 µM]
active: SNB-75 CNS -2.3% [100 µM]

CC(C)[N+](C)(C)CC(O)COc1cccc2ccccc12 (stereo not given)
inactive: HCT-15 colon 97.1% | HT29 colon 111% | SNB-75 CNS 109% | SNB-19 CNS 103% | U251 CNS 101% | PC-3 prostate 92.2% | SK-MEL-5 melanoma 107% | UACC-62 melanoma 101% | LOX IMVI melanoma 93.2% | SK-MEL-28 melanoma 113%

COc1c(C(C)=O)c(OCCCCOc2c(C(C)=O)c(OC)c3ccoc3c2OC)c(OC)c2occc12
inactive: HCT-15 colon 78.8% | HT29 colon 65.9% | SNB-75 CNS 107% | SNB-19 CNS 80% | U251 CNS 79.9% | PC-3 prostate 55.2% | SK-MEL-5 melanoma 51.3% | UACC-62 melanoma 55.8% | LOX IMVI melanoma 74.5% | SK-MEL-28 melanoma 96.3%

CCCCCCCCCCCCCCNC(=O)Nc1ccc(Cl)c(Cl)c1
inactive: HCT-15 colon 16.9% | HT29 colon 46.6% | SNB-75 CNS 53.7% | SNB-19 CNS 56.3% | U251 CNS 19.8% | PC-3 prostate 16.7% | SK-MEL-5 melanoma 51.3% | UACC-62 melanoma 33.6% | SK-MEL-28 melanoma 60.9%
active: LOX IMVI melanoma 7.74%

Cc1cnc([C@]23CC[C@@H](C)[C@H](C)[C@H]2C2=CC[C@@H]4[C@@]5(C)Cc6c([nH]c7ccccc67)C(C)(C)[C@@H]5CC[C@@]4(C)[C@]2(C)CC3)o1
inactive: HCT-15 colon 66.8% [100 µM] | HT29 colon 25.7% [100 µM] | SNB-75 CNS 62.4% [100 µM] | SNB-19 CNS 35.6% [100 µM] | U251 CNS 41.7% [100 µM] | PC-3 prostate 55.4% [100 µM] | SK-MEL-5 melanoma 29% [100 µM] | UACC-62 melanoma 24.4% [100 µM] | LOX IMVI melanoma 17.3% [100 µM] | SK-MEL-28 melanoma 20.3% [100 µM]

CCn1cc(-c2[nH]c(=S)ncc2-c2ccc(Cl)cc2)c(-c2ccc(Br)cc2)n1
inactive: HCT-15 colon 85.5% | HT29 colon 92.1% | SNB-75 CNS 99.1% | SNB-19 CNS 75.6% | U251 CNS 74.3% | PC-3 prostate 64.3% | SK-MEL-5 melanoma 86.4% | UACC-62 melanoma 76.7% | LOX IMVI melanoma 86.8% | SK-MEL-28 melanoma 73.7%

O=C(NCCCCCCCNC(=O)OCc1ccc2c(Cl)cc(Cl)c(O)c2n1)OCc1ccc2c(Cl)cc(Cl)c(O)c2n1
active: HCT-15 colon -24.6% | HT29 colon -67% | SNB-75 CNS -92.4% | SNB-19 CNS 0.446% | U251 CNS -90.8% | PC-3 prostate -54.5% | SK-MEL-5 melanoma -96.1% | UACC-62 melanoma -79.3% | LOX IMVI melanoma -88.5% | SK-MEL-28 melanoma -83.1%

C#CCNC(=O)CC[C@@H](C)[C@H]1CC[C@H]2[C@@H]3CC[C@@H]4CC(=O)CC[C@]4(C)[C@H]3CC[C@]12C
active: HCT-15 colon 1.91% [100 µM] | HT29 colon -25% [100 µM] | SNB-75 CNS -58.3% [100 µM] | U251 CNS -43.4% [100 µM] | PC-3 prostate -14.6% [100 µM] | SK-MEL-5 melanoma -86.5% [100 µM] | UACC-62 melanoma -74% [100 µM] | LOX IMVI melanoma -71.6% [100 µM] | SK-MEL-28 melanoma -84.4% [100 µM]
inactive: SNB-19 CNS 14.8% [100 µM]

CCCCCn1sc(=O)n(Cc2ccc(CNC(=O)OCc3ccc4cccc(O)c4n3)cc2)c1=O
active: HCT-15 colon -20.5% | HT29 colon -49.2% | SNB-75 CNS -4.62% | PC-3 prostate 3.68% | SK-MEL-5 melanoma -44.7% | UACC-62 melanoma -64.2% | LOX IMVI melanoma -91.5% | SK-MEL-28 melanoma -35%
inactive: SNB-19 CNS 37% | U251 CNS 20.1%

NC(=O)CC1C=CCC1 (stereo not given)
inactive: HCT-15 colon 99.5% | HT29 colon 96.3% | SNB-75 CNS 84.3% | SNB-19 CNS 104% | U251 CNS 85.5% | PC-3 prostate 98.7% | SK-MEL-5 melanoma 99.5% | UACC-62 melanoma 101% | LOX IMVI melanoma 103% | SK-MEL-28 melanoma 109%

CCOc1cccc2c(NC(C)CCCN(CC)CC)c(C)cnc12 (stereo not given)
inactive: HCT-15 colon 99.1% | HT29 colon 85.1% | SNB-75 CNS 67.9% | SNB-19 CNS 102% | U251 CNS 103% | PC-3 prostate 85.9% | SK-MEL-5 melanoma 108% | UACC-62 melanoma 108% | LOX IMVI melanoma 90.2% | SK-MEL-28 melanoma 126%

Cc1cnc(N)nc1OCCNC(=O)c1cccc(-c2ccc(S(=O)(=O)Nc3ccc4c(c3)N(C(=O)C3CC3)CCC4)cc2)c1
inactive: HCT-15 colon 96.4% | HT29 colon 80.5% | SNB-75 CNS 57.3% | SNB-19 CNS 75.5% | U251 CNS 88.4% | PC-3 prostate 53.5% | SK-MEL-5 melanoma 23.8% | UACC-62 melanoma 48.1% | LOX IMVI melanoma 88.5% | SK-MEL-28 melanoma 88.6%

c1nc(N2CCOCC2)c2[nH]ccc2n1
inactive: HCT-15 colon 105% | HT29 colon 96% | SNB-75 CNS 97.6% | SNB-19 CNS 107% | U251 CNS 100% | PC-3 prostate 107% | SK-MEL-5 melanoma 111% | UACC-62 melanoma 103% | LOX IMVI melanoma 99.8% | SK-MEL-28 melanoma 106%

CNC(=O)c1cc(Oc2ccc3nc(NC(=O)c4ccc5ncccc5c4)sc3c2)ccn1
inactive: HCT-15 colon 91.1% | HT29 colon 69.9% | SNB-75 CNS 86.5% | SNB-19 CNS 95.1% | U251 CNS 93.6% | PC-3 prostate 93.2% | SK-MEL-5 melanoma 86.4% | UACC-62 melanoma 94.9% | LOX IMVI melanoma 99.6% | SK-MEL-28 melanoma 101%

COc1ccc(-c2cc(-c3ccc(OC)c(OC)c3)nc(SCCCCCC(=O)NO)n2)cc1
inactive: HCT-15 colon 96.5% | HT29 colon 31.3% | SNB-75 CNS 46.2% | SNB-19 CNS 65.8% | U251 CNS 38.3% | PC-3 prostate 64.5% | SK-MEL-5 melanoma 31.9% | UACC-62 melanoma 24% | LOX IMVI melanoma 56.9% | SK-MEL-28 melanoma 35.5%

CC(C)CSc1ncnc2nc[nH]c12
inactive: HCT-15 colon 97.2% | HT29 colon 99.5% | SNB-75 CNS 101% | SNB-19 CNS 93.8% | U251 CNS 103% | PC-3 prostate 81.7% | SK-MEL-5 melanoma 95.6% | UACC-62 melanoma 84.8% | LOX IMVI melanoma 98% | SK-MEL-28 melanoma 101%

Cc1cc(C)c(S(=O)(=O)/N=c2/n(-c3ccccc3)nc3n2CCN3C2=NCCN2)c(C)c1
inactive: HCT-15 colon 90.1% | HT29 colon 58% | SNB-75 CNS 74.3% | SNB-19 CNS 91.5% | U251 CNS 76.4% | PC-3 prostate 69.5% | SK-MEL-5 melanoma 60.4% | UACC-62 melanoma 88.8% | LOX IMVI melanoma 73.3% | SK-MEL-28 melanoma 82.3%

Nn1c(Nc2ccc(S(=O)(=O)Nc3ncccn3)cc2)nnc(/C=C/c2c(O)ccc3ccccc23)c1=O
inactive: HCT-15 colon 91.3% | HT29 colon 105% | SNB-75 CNS 92.2% | SNB-19 CNS 96.8% | U251 CNS 85.8% | PC-3 prostate 75.4% | SK-MEL-5 melanoma 88.2% | UACC-62 melanoma 84.3% | LOX IMVI melanoma 84.3% | SK-MEL-28 melanoma 112%

C[C@]12CCc3nc(Nc4ccccc4)sc3C1=CC[C@@H]1[C@@H]2CC[C@]2(C)/C(=N/NC(N)=S)CC[C@@H]12
active: HCT-15 colon -11.6% | HT29 colon 5.72%
inactive: SNB-75 CNS 35.3% | SNB-19 CNS 62.1% | U251 CNS 37.3% | PC-3 prostate 26.6% | SK-MEL-5 melanoma 38.1% | UACC-62 melanoma 42.6% | LOX IMVI melanoma 69.6% | SK-MEL-28 melanoma 63.6%

CCn1cc(-c2cc(-c3ccc(Cl)cc3)nc(N)n2)c(-c2ccc(Br)cc2)n1
inactive: HCT-15 colon 64.9% | HT29 colon 55.8% | SNB-75 CNS 82.4% | SNB-19 CNS 88.7% | U251 CNS 87% | PC-3 prostate 47% | SK-MEL-5 melanoma 90.8% | UACC-62 melanoma 60.7% | LOX IMVI melanoma 88.5% | SK-MEL-28 melanoma 61.3%

Cc1cc[n+](CCCCCCCCCC[n+]2ccc(C)cc2)cc1
inactive: HCT-15 colon 103% | HT29 colon 84.3% | SNB-75 CNS 95.3% | SNB-19 CNS 104% | U251 CNS 105% | PC-3 prostate 87.6% | SK-MEL-5 melanoma 92.8% | UACC-62 melanoma 92.6% | LOX IMVI melanoma 91.4% | SK-MEL-28 melanoma 101%
